Results published in article PMC4336329 (PLoS ONE, 2015).
About 2,200 (0.71%) of roughly 310,000 compounds showed an effect of 50% or more. Effects have a minus sign here. The list comes from a sample in which strong results are over-represented; it also holds similar structures and randomly drawn compounds.

The compounds below were run against human ether-à-go-go-related gene (hERG) potassium channel (human, UniProt Q12809) (assay: primary screen, population patch clamp on CHO cells stably expressing hERG; higher = less effect of the substance).
Chain of human ether-à-go-go-related gene (hERG) potassium channel (Q12809 whole entry, looked up): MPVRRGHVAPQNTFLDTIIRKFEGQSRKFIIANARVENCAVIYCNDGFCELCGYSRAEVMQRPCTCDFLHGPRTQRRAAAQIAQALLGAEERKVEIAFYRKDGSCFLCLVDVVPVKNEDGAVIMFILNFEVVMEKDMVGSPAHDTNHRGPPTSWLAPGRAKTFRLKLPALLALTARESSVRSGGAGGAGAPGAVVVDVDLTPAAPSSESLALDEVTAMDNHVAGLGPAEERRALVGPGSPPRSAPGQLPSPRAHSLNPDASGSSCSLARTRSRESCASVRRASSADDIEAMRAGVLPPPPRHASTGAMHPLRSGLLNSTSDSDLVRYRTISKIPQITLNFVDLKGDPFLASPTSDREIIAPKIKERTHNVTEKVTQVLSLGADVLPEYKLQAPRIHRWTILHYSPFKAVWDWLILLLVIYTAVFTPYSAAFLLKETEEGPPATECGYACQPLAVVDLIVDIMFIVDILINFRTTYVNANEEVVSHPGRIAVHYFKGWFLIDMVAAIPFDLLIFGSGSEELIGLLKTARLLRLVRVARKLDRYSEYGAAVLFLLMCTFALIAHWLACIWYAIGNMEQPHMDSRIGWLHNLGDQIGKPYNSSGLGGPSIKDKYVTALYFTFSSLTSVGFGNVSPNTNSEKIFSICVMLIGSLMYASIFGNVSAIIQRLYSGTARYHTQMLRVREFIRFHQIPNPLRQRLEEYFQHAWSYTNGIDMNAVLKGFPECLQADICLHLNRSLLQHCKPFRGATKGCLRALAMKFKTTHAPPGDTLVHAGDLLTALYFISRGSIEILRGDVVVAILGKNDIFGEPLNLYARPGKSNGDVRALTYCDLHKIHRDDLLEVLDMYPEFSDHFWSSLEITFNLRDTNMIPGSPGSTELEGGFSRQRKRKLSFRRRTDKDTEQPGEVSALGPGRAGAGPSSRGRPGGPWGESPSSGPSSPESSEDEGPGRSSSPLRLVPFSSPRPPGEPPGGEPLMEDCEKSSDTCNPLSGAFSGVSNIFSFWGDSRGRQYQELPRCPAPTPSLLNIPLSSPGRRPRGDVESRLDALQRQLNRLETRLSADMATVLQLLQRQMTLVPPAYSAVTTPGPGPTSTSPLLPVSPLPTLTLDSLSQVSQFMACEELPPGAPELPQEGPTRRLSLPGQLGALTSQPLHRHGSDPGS

Row | Structure (SMILES) | hERG current change (%, negative = inhibition) at 1uM
1 | COCCCNC(=O)c1cccn2c(=O)c3cc4ccccc4cc3nc12 | -8.65%
2 | Cc1cc(=O)n2c(n1)OC(CO)C2 (stereo not shown) | 12.1%
3 | CCOc1ccc(S(=O)(=O)Nc2cccc(OC)c2)cc1 | -5.91%
4 | COc1cccc(NC(=O)C(NCC(C)(C)CN(C)C)c2ccccc2)c1.O=C(O)C(=O)O (stereo not shown) | -12.7%
5 | COc1ccc([N+](=O)[O-])cc1N(CC(=O)Nc1ccccc1C(=O)N1CCOCC1)S(C)(=O)=O | 4.57%
6 | CCOC(=O)C1CCN(C(=O)C2CCN(c3nc4ccc(OC)cc4s3)CC2)CC1 | -53.4%
7 | O=C(COC(=O)c1nc(Cl)c(Cl)c(Cl)c1Cl)NCc1ccccc1 | 3.59%
8 | O=C(c1cc2nc(-c3ccco3)cc(C(F)(F)F)n2n1)N1CCCc2ccccc21 | 16.9%
9 | N=c1c(C(=O)NCC2CCCO2)cc2c(=O)n3ccccc3nc2n1Cc1ccco1 (stereo not shown) | -83.1%
10 | COc1ccccc1C(=O)Nc1ccnn1C1CCN(C(=O)C2CCOC2)CC1 (stereo not shown) | 4.19%
11 | CCC(=O)c1ccc(OCC(O)CN2CCN(c3ccc(F)cc3)CC2)cc1 (stereo not shown) | -15.1%
12 | COc1ccc(CCNC(=O)C2(C)CCC(=O)N2Cc2ccc(F)cc2Cl)cc1OC (stereo not shown) | 16.2%
13 | CCN(CC)Cc1c(O)ccc2occ(C(=O)c3ccccc3)c12 | -57.3%
14 | CCN(CC)CCNCC(=O)Nc1ccc(Cl)cc1C(=O)c1ccccc1.O=C(O)C(=O)O | -84.2%
15 | Brc1ccc(CSc2ccc3nnc(-c4ccccn4)n3n2)cc1 | -12.7%
16 | O=S(=O)(NCC(c1ccc2c(c1)OCO2)N1CCOCC1)c1ccc(Br)cc1 (stereo not shown) | 12.6%
17 | Cc1ccc(CN2CC(C(=O)Nc3ccc(F)c([N+](=O)[O-])c3)CC2=O)cc1 (stereo not shown) | -1.97%
18 | CSc1ccc(S(=O)(=O)N2CCC(C(=O)Nc3ccccc3C(F)(F)F)CC2)cc1 | 11.7%
19 | CC(=O)NCCC(=O)Nc1sc2c(c1-c1nc3ccccc3[nH]1)CCCC2 | 7.25%
20 | Cc1ccc(C)c(NC(=S)NNC(=O)c2csc(C(C)C)c2)c1 | 0.742%
21 | CN(C)c1ccc(/C=C(/NC(=O)c2ccccc2)C(=O)NCCN2CCOCC2)cc1 | 16.1%
22 | CCN1CCc2nc3ccccc3c(C(=O)Nc3ccc(NC(C)=O)cc3)c2C1 | 12.4%

Row | Structure (SMILES) | hERG current change (%, negative = inhibition) at 1uM
23 | CC(=O)Oc1ccc(-c2nc3c(C)cccc3c(=O)o2)cc1 | 11.9%
24 | Cc1cc(C=C2C(=O)NC(=O)NC2=O)c(C)n1-c1ccc2c(c1)OCO2 | 13.5%
25 | CCOC(=O)CNC(=O)Cn1cnc2c(nnn2-c2cccc(Cl)c2)c1=O | -0.825%
26 | COc1ccc(S(=O)(=O)N2N=C(c3cccc(NS(C)(=O)=O)c3)CC2c2ccco2)cc1 (stereo not shown) | 16.4%
27 | CC(CCc1ccccc1)NC(=O)C1CCCN(c2nnc(-n3cccc3)s2)C1 (stereo not shown) | -7.23%
28 | CC(=O)c1cc(CN2CCC(n3nccc3NC(=O)c3ccccc3C)CC2)cs1 | -15.8%
29 | COc1ccc(Oc2nc(SC)nc3ccccc23)cc1 | 2.03%
30 | CCOC(=O)C(C)Sc1nc2c(c(=O)[nH]c(=O)n2C)n1CCc1ccccc1 (stereo not shown) | -5.6%
31 | O=C(Nc1ccc(-c2nc3ccccc3o2)cc1)c1cc(-n2cnnc2)ccc1Cl | 6.74%
32 | CN(C)CCn1cnc2c(c1=N)C(c1ccccc1)c1ccc3ccccc3c1O2 (stereo not shown) | -78.1%
33 | Cc1nn(Cc2ccccc2)c(C)c1C(=O)N1CCN(CC(=O)Nc2ccccc2Cl)CC1 | -13.4%
34 | CCOC(=O)C1(Cc2ccccc2)CCN(Cc2cccc3c2OCO3)CC1 | 1.36%
35 | CCOC(=O)C1(Cc2ccccc2)CCN(CC2CC=CCC2)CC1 (stereo not shown) | -5.83%
36 | COC(=O)c1ccc(-c2nc(CN3CCCN(C(=O)c4ccco4)CC3)c(C)o2)cc1 | -15%
37 | COc1cccc(C(=O)N(C)CC2CCN(CCc3cccc(C(F)(F)F)c3)CC2)c1 | -70.3%
38 | COC(=O)c1oc2ccccc2c1NC(=O)c1ccccc1O | 16.2%
39 | CCN1C(=O)C(CC(=O)Nc2ccc(F)cc2)N(CCCN2CCN(c3ccc(F)cc3)CC2)C1=S (stereo not shown) | 0.806%
40 | CN1CCN(CCCCOc2ccccc2-c2ccccc2)CC1.O=C(O)C(=O)O | 16.8%
41 | COc1ccccc1N1CCN(C(=O)CCN2C(=O)c3cccc4cccc(c34)C2=O)CC1 | 9.15%
42 | COC(=O)c1ccccc1NC(=O)CN1CCC(C)CC1 | -0.0967%
43 | C=CCn1c(=N)c(C(=O)OCC)cc2c(=O)n3cccc(C)c3nc21 | -73.7%
44 | O=C(Nc1ccnn1C1CCN(Cc2ccc(Cl)cc2)CC1)C1CCCC1 | -37.2%

Row | Structure (SMILES) | hERG current change (%, negative = inhibition) at 1uM
45 | O=C(CN1CCN(Cc2ccccc2Cl)CC1)N=Nc1c(O)[nH]c2ccccc12 | -5.17%
46 | CCOC(=O)C1CCN(CC(O)COCc2ccc3c(c2)OCO3)CC1.Cl (stereo not shown) | 1.96%
47 | CC1CC1C(=O)Nc1nc(-c2cccs2)c(-c2cccs2)s1 (stereo not shown) | 7.23%
48 | CCOc1ccc(S(=O)(=O)N/N=C(\C)c2ccc(Cl)c(Cl)c2Cl)cc1 | 12.1%
49 | Cc1nnc(NC(=O)CSc2nnc(CC(=O)Nc3ccccc3C)n2C)s1 | 17.4%
50 | COc1ccc(NC(=O)N2CCN(c3ccc([N+](=O)[O-])cc3)CC2)cc1OC | -63.2%
51 | Fc1ccc(CSc2nnc3ccc(-c4ccncc4)nn23)cc1 | -61.2%
52 | COc1ccc(NC(=O)c2cc([N+](=O)[O-])ccc2NC(=O)CNCc2ccccn2)c(OC)c1 | 9.51%
53 | Cc1ccc(S(=O)(=O)Nc2ccc3c(c2)nc(CCN2CCN(c4ccccn4)CC2)n3C)cc1 | -80.7%
54 | CC1CN(c2ccc([N+](=O)[O-])c(N3CCCCC3)c2)CCN1 (stereo not shown) | 8.07%
55 | CCCN(CCC)c1nc(-c2ccccn2)nc2ccccc12 | -72.4%
56 | CCN(CCn1cccn1)C(=O)CC1C(=O)NCCN1Cc1ccc(OC)c(OC)c1 (stereo not shown) | 2.76%
57 | O=C1NC(=O)C(CCc2ccncc2)(CCc2ccncc2)C(=O)N1Cc1ccccc1 | -43.4%
58 | C=CCn1c(SCC(=O)N(C)C2CCS(=O)(=O)C2)nc2ccccc2c1=O (stereo not shown) | -36.1%
59 | COc1ccc(N=C(C)C2=C(O)COC2=O)cc1 | 4.93%
60 | CCOc1ccc(NS(=O)(=O)c2ccc(C(=O)NCC3(N(C)C)CCCCC3)cc2)cc1 | 6.85%
61 | CCOC(=O)C1(Cc2cccc(OC)c2)CCN(CCO)CC1 | 2.3%
62 | CCn1c(=O)c(C(=O)CN2CCN(Cc3ccc4c(c3)OCO4)CC2)c(N)n(Cc2ccccc2)c1=O | -67.4%
63 | Cn1c2ccccc2c2c(C(=O)NCc3ccco3)cn(C3CCCCC3)c(=O)c21 | 7.44%
64 | O=C(CSc1nnc(-c2ccccc2Br)o1)Nc1nncs1 | -63.5%
